Test results published in PubChem BioAssay (NCI).
About 79,000 compounds went through this panel and 15% of them were active in at least one assay; those are over-represented in the sample as a whole. A number with no mark means an inactive call. Calls of active or inactive are those of the source. Cut-off read from the data, not from the text of the source: active = growth inhibition above about 70%; inactive = the rest.

How the values were obtained:
[1] = NCI Yeast Anticancer Drug Screen. Data for the rad50 strain (AID 155);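 note: 0% = growth of vehicle-only cultures of the same strain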; settings: S. cerevisiae rad50 strain growth inhibition, hits give high values
Method in brief: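 Inhibition values express reduced yeast growth in compound-treated cultures relative to vehicle-treated controls.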

[2] = NCI Yeast Anticancer Drug Screen. Data for the mec2-1 strain (AID 157); settings: S. cerevisiae mec2-1 strain, hits give high values
Method in brief: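 Using mec2-1 yeast: add compound, measure growth, express inhibition versus vehicle-treated cultures.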

[3] = NCI Yeast Anticancer Drug Screen. Data for the sgs1 mgt1 strain (AID 161);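 note: 0% = growth of cultures given vehicle only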; settings: S. cerevisiae sgs1 mgt1 strain, hits give high values
Method in brief: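 Compounds are added to genetically altered yeast, and growth is compared with cultures given vehicle alone to give percent inhibition.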

[4] = NCI Yeast Anticancer Drug Screen. Data for the cln2 rad14 strain (AID 165);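 note: 0% = growth equal to vehicle treated cultures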; settings: S. cerevisiae cln2 rad14 strain, hits give high values
Method in brief: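 Yeast strain cln2 rad14, bearing defects in cell cycle control and DNA repair, serves as the test system; values reflect growth inhibition compared with vehicle.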

[5] = NCI Yeast Anticancer Drug Screen. Data for the bub3 strain (AID 167); settings: S. cerevisiae bub3 mutant strain, hits give high values
Method in brief: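 Steps: expose the mutant yeast strain to compound; grow alongside vehicle-treated cultures; measure growth; express inhibition against the vehicle cultures.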

[6] = NCI Yeast Anticancer Drug Screen. Data for the mlh1 rad18 strain (AID 175); settings: S. cerevisiae mlh1 rad18 strain growth inhibition, hits give high values
Method in brief: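 Steps: expose repair-defective yeast to compound; measure growth; express inhibition against vehicle-treated controls.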

[7] = at 5.0 µM (retest, dose inferred, filed as 0.5)
[8] = at 50.0 µM (retest, dose inferred, filed as 5.0)

SMILES	growth inhibition [1, 7]	growth inhibition [1, 8]	growth inhibition ([1]; at 50.0 µM)	growth inhibition [2, 7]	growth inhibition [2, 8]	growth inhibition ([2]; at 50.0 µM)	growth inhibition [3, 7]	growth inhibition [3, 8]	growth inhibition ([3]; at 50.0 µM)	growth inhibition [4, 7]	growth inhibition [4, 8]	growth inhibition ([4]; at 50.0 µM)	growth inhibition [5, 7]	growth inhibition [5, 8]	growth inhibition ([5]; at 50.0 µM)	growth inhibition [6, 7]	growth inhibition [6, 8]	growth inhibition ([6]; at 50.0 µM)
CC(=O)c1ccc(Cl)c(N=Cc2cc(Br)ccc2O)c1	55%	77% (active)	68.4%	35%	81% (active)	70.4% (active)	57%	95% (active)	67.4%	34%	56%	24.4%	52%	98% (active)	78.2% (active)	64%	96% (active)	61.5%
Nc1ccc(C(=O)Nc2ccc(C(=O)Nc3ccc(/C=C/c4ccc(NC(=O)c5ccc(N)cc5)cc4S(=O)(=O)O)c(S(=O)(=O)O)c3)cc2)cc1	-2%	87% (active)	68.5%	-21%	76% (active)	72.8% (active)	3%	78% (active)	69.3%	16%	39%	18.3%	-15%	82% (active)	70.4% (active)	-15%	61%	74.2% (active)
CC(=O)N(c1ccccc1)C(C)C	6%	14%	-5.75%	6%	0%	-10.2%	1%	1%	-9.75%	-1%	-5%	44.4%	10%	79% (active)	-1.65%	14%	10%	9.8%
Cc1ccc(C(=O)N2CCN(C(=O)c3ccc(C)cc3)c3ccccc32)cc1	-14%	6%	42.5%	-13%	-19%	33.7%	-10%	30%	40.8%	-7%	14%	36.6%	-3%	43%	75.8% (active)	-26%	14%	18.9%
CC(=O)N(C)C1=C(Sc2ccc(C)cc2)C(=O)c2ccccc2C1=O	95% (active)	99% (active)	99.5% (active)	97% (active)	100% (active)	99.7% (active)	93% (active)	100% (active)	99.8% (active)	83% (active)	99% (active)	99.5% (active)	99% (active)	99% (active)	99.6% (active)	95% (active)	99% (active)	99.7% (active)
CC(=O)OCc1c2ccccc2c(C)c2c1cc(F)c1ccccc12	35%	87% (active)	98.2% (active)	25%	89% (active)	98.8% (active)	52%	90% (active)	98.1% (active)	14%	85% (active)	98.2% (active)	15%	86% (active)	98.5% (active)	40%	88% (active)	98.2% (active)
O=C1OCCN1/N=C/c1ccc([N+](=O)[O-])o1	14%	54%	81.2% (active)	7%	30%	54.1%	9%	62%	87.7% (active)	-2%	27%	50.1%	7%	39%	40.8%	30%	72% (active)	88.5% (active)
O=C(CC1CCCC(CC(=O)c2ccccc2)N1CCc1ccccc1)c1ccccc1 (stereo not given)	39%	97% (active)	89.7% (active)	23%	99% (active)	90.6% (active)	41%	98% (active)	92.8% (active)	27%	97% (active)	91.8% (active)	41%	98% (active)	89.7% (active)	34%	98% (active)	89.2% (active)
CC(=O)Oc1ccc(C)cc1C(C)(C)C	-1%	0%	57.6%	1%	-4%	54.8%	-2%	-2%	59.1%	1%	-1%	28.7%	0%	-7%	59.3%	-1%	0%	74.2% (active)
CCCCCN1C(=O)CC(C(=O)OCC)=C1C	3%	-14%	-12%	-3%	-8%	-17.2%	-4%	-14%	-23.9%	-9%	1%	76.5% (active)	-3%	3%	30.3%	1%	-10%	9.1%
